Assay results published in PubChem BioAssay (Tox21).
Results filed as inconclusive are left out. Where a call stands in place of a potency, no number is given. Activity calls are given as the source filed them. Calls follow the shape of the full dose curve.

Experiments:
[1] = target: Acetylcholinesterase (Homo sapiens) (UniProt P22303); experiment: Acetylcholinesterase (AChE) small molecule antagonists: enzyme-based qHTS assay (AID 1347397); details: Potency: AChE enzyme activity inhibition; outcome: AChE enzyme activity inhibition; also: nearly all actives have a fitted effect of over 55% in size
Method in brief: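 Colorimetric DTNB read-out of thiocholine released from acetylthiocholine by recombinant human AChE (50 mU/mL as dispensed). Compounds were preincubated 30 min at RT before substrate/DTNB addition, with a 10 min RT reaction.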

[2] = target: Acetylcholinesterase (Homo sapiens) (UniProt P22303); experiment: Acetylcholinesterase (AChE) small molecule antagonists: enzyme-based qHTS assay with human liver microsomes (AID 1347399); details: Potency: qHTS inhibition; outcome: qHTS inhibition; also: nearly all actives have a fitted effect of over 60% in size
Method in brief: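 Recombinant human AChE (50 mU/mL in the enzyme mix) and human liver microsomes (0.25 mg/mL final) were preincubated with compound and NADPH (0.25 mg/mL final) for 30 min at 37 C. Acetylthiocholine/DTNB was then added; thiocholine was read colorimetrically after 10 min at room temperature.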

[3] = target: Acetylcholinesterase (Homo sapiens) (UniProt P22303); experiment: Acetylcholinesterase (AChE) small molecule antagonists: fluorescence cell-based qHTS assay (AID 1347398); details: Potency: AChE activity; outcome: AChE activity; also: nearly all actives have a fitted effect of over 50% in size
Method in brief: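 SH-SY5Y, 2,000 cells/well, attached overnight; cmpd 30 min 37 C; acetylthiocholine/Thiolite Green cocktail 40 min RT; fluorescence Ex/Em 490/520 nm.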

Acetylcholinesterase (Homo sapiens), sequence (P22303 whole entry, looked up): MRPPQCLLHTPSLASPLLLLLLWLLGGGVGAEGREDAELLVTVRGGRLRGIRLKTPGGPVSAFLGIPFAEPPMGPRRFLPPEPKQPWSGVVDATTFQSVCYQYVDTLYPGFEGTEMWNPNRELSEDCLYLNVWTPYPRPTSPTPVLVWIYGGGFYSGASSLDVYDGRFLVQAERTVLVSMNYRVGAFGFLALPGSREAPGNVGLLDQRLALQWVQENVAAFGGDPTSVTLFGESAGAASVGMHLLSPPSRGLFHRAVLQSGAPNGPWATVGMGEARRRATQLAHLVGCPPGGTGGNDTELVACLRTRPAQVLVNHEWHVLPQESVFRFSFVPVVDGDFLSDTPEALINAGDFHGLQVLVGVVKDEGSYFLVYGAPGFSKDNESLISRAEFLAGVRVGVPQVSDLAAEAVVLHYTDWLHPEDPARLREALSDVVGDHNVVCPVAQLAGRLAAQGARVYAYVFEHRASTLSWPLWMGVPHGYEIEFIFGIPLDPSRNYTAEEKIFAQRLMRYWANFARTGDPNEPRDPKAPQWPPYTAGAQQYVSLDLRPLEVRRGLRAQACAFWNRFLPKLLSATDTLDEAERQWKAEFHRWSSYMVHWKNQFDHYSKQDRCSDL

## CC(C)=CCC1=C(O)c2ccccc2C(=O)C1=O
[1]
  Potency: inactive
[2]
  Potency: inactive

## CN(C)CCC=C1c2ccccc2C=Cc2ccccc21
[1]
  outcome: inactive
[2]
  outcome: inactive

## OCCC1CCCCN1 (stereo not drawn)
[1]
  Potency: inactive
[3]
  Potency: inactive
[2]
  Potency: inactive

## O=C1CCN(c2ccccc2)N1
[1]
  Potency: inactive
[2]
  Potency: inactive

## C=CCn1c(=O)n(CC=C)c(=O)n(CC=C)c1=O
[1]
  Potency: inactive
[3]
  Potency: inactive
[2]
  Potency: inactive

## CCCC[P+](C)(CCCC)CCCC
[1]
  Potency: inactive
[2]
  Potency: inactive

## O=C1C=CC(=O)N1
[1]
  Potency: inactive
[2]
  Potency: inactive

## COc1ccc(CCC(=O)c2c(O)cc(O[C@@H]3O[C@H](CO)[C@@H](O)[C@H](O)[C@H]3O[C@@H]3O[C@@H](C)[C@H](O)[C@@H](O)[C@H]3O)cc2O)cc1O
[1]
  Potency: inactive
[3]
  Potency: inactive
[2]
  Potency: inactive

## CN1CCC(=C2c3ccccc3CC(=O)c3sccc32)CC1
[1]
  Potency: inactive
[3]
  Potency: inactive
[2]
  Potency: inactive

## S=c1[nH]c2ccccc2s1
[1]
  Potency: inactive
[2]
  Potency: inactive

## O=C1CC2(CCCC2)CC(=O)N1CCCCN1CCN(c2ncccn2)CC1
[1]
  Potency: inactive
[2]
  Potency: inactive

## O=C(c1ccc(F)cc1)C1CCN(CCn2c(=O)[nH]c3ccccc3c2=O)CC1
[1]
  Potency: inactive
[2]
  Potency: inactive
